Screening results: PubChem BioAssay, National Center for Advancing Translational Sciences (NCATS)
Sampled rows, rich in hits. Any-hit rate of the full collection: about 8.1%.
Sfp inh: Sfp phosphopantetheinyl transferase inhibition; Q9F4F7; 310,000 tested, 3.5% active; Potency, µM, without a hit: largest response in the series, negative = inhibition, hits mostly inhibitors; Biochemical Sfp PPTase activity, qHTS;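 note: the enzyme is Sfp with the accession as filed and its product quenches rhodamine fluorescence; 0% = enzyme reaction without inhibitor and -100% = no enzyme wells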
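Sfp 15 nM + cpd, 15 min RT; start w/ rhodamine-CoA 5 uM, BHQ-2-YbbR 12.5 uM (final); 50 mM Hepes pH 7.6, 10 mM MgCl2, 0.01% NP-40, 0.01% BSA; read 525/598 nm at 0 and 30 min.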
ClpP mod: qHTS Assay for Activators of ClpP; ATP-dependent Clp protease proteolytic subunit (Bacillus subtilis (strain 168)), P80244; purified B. subtilis ClpP, FRET peptide cleavage, 20 min; Potency, µM (series often up to 57.5 µM), for the others: top-dose activity change, negative = active; 340,000 tested, 1.9% active; active = well fitted falling curve with a large enough effect; inconclusive = small, poorly fitted or top-dose-only effect; inactive = no such curve, though single readings can be large or run the other way; note: the source files actives as falling curves though it sought activators and does not explain the sign; nearly all actives have a fitted effect of over 65% in size
Target sequence (P80244 whole entry, looked up): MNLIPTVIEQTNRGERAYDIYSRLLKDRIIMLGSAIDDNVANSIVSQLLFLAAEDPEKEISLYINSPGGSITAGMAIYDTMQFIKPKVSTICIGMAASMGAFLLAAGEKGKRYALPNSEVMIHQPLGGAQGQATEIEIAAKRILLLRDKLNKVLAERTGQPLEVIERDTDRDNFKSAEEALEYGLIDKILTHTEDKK
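ClpP 10 microg/mL final, pH 8 Tris/KCl buffer with BSA, glycerol, Tween-20; compound pinned in; FRET-FV substrate; RT 20 min; Ex320/Em430; ΔFRET vs ADEP 5.8 microM, DMSO, no enzyme.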
VP16 counter: counter-screen for ROR gamma inhibitors: Gal4-VP16 reporter. Drosophila S2 Gal4-VP16 UAS-luciferase, luminescence, 20 h. Potency, µM (titrated, usually from 53.6 µM), without a hit: at the top dose activity, negative = inhibition, actives largely listed as inhibitors. 310,000 tested, 3.5% active. AID 2546;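 note: Gal4-VP16 expression switched on by copper sulfate through the metallothionein promoter; % is set by controls: 0 for no effect and ±100 for the full control effect; nearly all actives have a fitted effect of over 50% in size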
PINK1 expr mod: PINK1 expression modulation; 410,000 tested, 0.2% active; PINK1 immunofluorescence, high-content cytometry, 24 h; Potency, µM (doses to about 76.6 µM), for the others: at the highest dose activation (PINK1 increase), actives largely listed as activators; active = well fitted activation curve with a large enough effect; inconclusive = small, poorly fitted or top-dose-only effect; cell line not stated here; note: % of control where 0% means no effect; nearly all actives have a fitted effect of over 65% in size
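Cells are seeded, rested 12 hours, then given compound at five concentrations or DMSO for 24 hours. After fixation, blocking and antibody staining, PINK1 amount and mitochondrial localization are scored; CCCP serves as control.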
RORgamma inh: ROR gamma (mouse) transcription inhibition; P51450; Drosophila S2 Gal4-RORgamma UAS-luciferase reporter, 20 h; Potency, µM (highest dose often 53.6 µM), inactives show top-dose activity change, negative = inhibition, usual class: inhibitors; 310,000 tested, 5.4% active; note: % is set by controls: 0 for no effect and ±100 for the full control effect; nearly all actives have a fitted effect of over 60% in size
Target sequence (P51450 whole entry, looked up, the tested form may be a part): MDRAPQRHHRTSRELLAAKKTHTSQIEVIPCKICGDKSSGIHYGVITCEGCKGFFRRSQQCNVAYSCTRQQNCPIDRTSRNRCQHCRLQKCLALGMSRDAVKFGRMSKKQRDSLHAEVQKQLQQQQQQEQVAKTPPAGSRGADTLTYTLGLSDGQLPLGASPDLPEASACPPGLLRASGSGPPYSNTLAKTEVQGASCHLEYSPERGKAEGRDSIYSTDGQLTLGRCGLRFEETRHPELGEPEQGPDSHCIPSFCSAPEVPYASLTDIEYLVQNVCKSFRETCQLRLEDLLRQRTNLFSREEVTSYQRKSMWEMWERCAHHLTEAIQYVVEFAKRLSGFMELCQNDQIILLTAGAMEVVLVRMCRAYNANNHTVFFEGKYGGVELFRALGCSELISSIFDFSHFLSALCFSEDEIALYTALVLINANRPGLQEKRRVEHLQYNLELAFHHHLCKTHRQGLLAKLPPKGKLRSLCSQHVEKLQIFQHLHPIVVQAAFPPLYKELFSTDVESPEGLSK
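Stable Schneider cell line, Gal4 DNA-binding domain fused to ROR gamma, UAS-luciferase. Cmpd 1 hr RT → CuSO4 700 uM final → 20 hr RT → luciferase reagent 10 min → luminescence.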
Epigenetic derep: regulators of epigenetic silencing causing reporter derepression in mouse cells; murine LDR cells, GFP reporter derepression, 30 h; AID 1865; Potency, µM (top dose mostly 53.9 µM), for inactives: at the top dose GFP activation, usual class: activators; 280,000 tested, 0.2% active; note: % of control where 0% means no effect; nearly all actives have a fitted effect of over 60% in size
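Derepression of a silenced CMV-GFP reporter in murine LDR cells is scored by enumerating GFP-positive cells with a laser-scanning microplate cytometer after 30 hours of treatment at 37 C.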
Numbers without * were called inactive; [ ] = another dose, or the depositor's remark. Unless noted, calls come from the whole dose curve; as a rule, active = well fitted curve in the direction sought with a large enough effect; inconclusive = small, poorly fitted or top-dose-only effect, or another doubt; inactive = no such curve, though single readings can be large; an effect the other way counts as inactive or inconclusive. Potency is the fitted concentration of half-maximal effect.

CCc1ccc(/C=C2\SC(=S)N(CCCC(=O)Nc3ccccc3C(=O)O)C2=O)cc1 was read as Sfp inh -1%, ClpP mod 1%, VP16 counter 20µM*, PINK1 expr mod 0% and RORgamma inh 5µM*.
CCOc1ccc(CNC(=O)C2Cc3cc(S(=O)(=O)N4CCCCCC4)ccc3N2C(C)=O)cc1 (stereo not drawn) was read as ClpP mod -1%, PINK1 expr mod 2% and Epigenetic derep 9%.
For CCOC(=O)/C(=C\c1cccc(O)c1)c1nc2sc(C)c(C)c2c(=O)[nH]1 the results were Sfp inh 7.1µM*, ClpP mod -1%, VP16 counter 2%, PINK1 expr mod 0%, RORgamma inh 39% and Epigenetic derep 0%.
Cc1ccc(NC(=O)c2ccc3ncsc3c2)cc1S(=O)(=O)N(C)C was read as Sfp inh 56µM*, VP16 counter 7.1µM*, RORgamma inh 7.9µM* and Epigenetic derep 4%.
COc1cc(NC(=O)CCc2c(C)n(C)c3cc(-c4ccccc4C)nn3c2=O)cc(OC)c1OC was read as ClpP mod 3%, PINK1 expr mod 6% and Epigenetic derep 0%.
Screening COC(=O)CSC1=C(C#N)C(c2ccc(C(C)C)cc2)CC(=O)N1 (stereo not drawn) returned Sfp inh 0%, ClpP mod 0%, VP16 counter 4%, PINK1 expr mod 0%, RORgamma inh 29% and Epigenetic derep 1%.
`CC(=O)c1ccc(NC(=O)c2ncn(-c3ccccc3)n2)cc1` gave ClpP mod 1%, PINK1 expr mod 1% and Epigenetic derep 0%.
Screening CCCCCCCCCCCCCCCC[n+]1ccc(/C=N/O)cc1 returned Sfp inh 32µM*, ClpP mod 2%, VP16 counter 7.1µM*, PINK1 expr mod -1%, RORgamma inh inconclusive and Epigenetic derep 0%.
`CN1CCc2c(sc3nc(SCC(=O)N4CCOCC4)nc(N)c23)C1` gave Sfp inh 19%, ClpP mod inconclusive, VP16 counter 2%, PINK1 expr mod 1%, RORgamma inh -1% and Epigenetic derep -8%.
For CC(=O)NCCNC(=O)CCCc1nnc2n(CC(C)C)c(=O)c3sccc3n12 the results were ClpP mod -41%, PINK1 expr mod -1% and Epigenetic derep 3%.
Screening CCN(CC)CCNC(=O)c1c(C)oc2ncn(C)c(=O)c12 returned ClpP mod -3%, PINK1 expr mod 0% and Epigenetic derep -1%.
Screening CCOC(=O)c1ccc(-c2c(C(=O)OCC)oc3cc(O)c(CC)cc3c2=O)o1 returned Sfp inh -6%, ClpP mod 1%, VP16 counter inconclusive, PINK1 expr mod 0%, RORgamma inh 3.2µM* and Epigenetic derep -1%.
For COC(=O)[C@@H]1CCCN1Cc1ccc2c(c1)CN(Cc1cccn1-c1ccc(Cl)cn1)CCO2 the results were PINK1 expr mod -1%.
For Cc1cccc(NC(=O)NNC(=O)c2cc3ccccc3cc2O)c1C the results were Sfp inh -2%, VP16 counter -6%, PINK1 expr mod 15%, RORgamma inh 9% and Epigenetic derep -1%.
Cc1cccc(NC(=O)c2ccc(-c3ccccc3[N+](=O)[O-])o2)c1 was read as Sfp inh 50µM*, VP16 counter -14%, PINK1 expr mod 2%, RORgamma inh -14% and Epigenetic derep 1%.
For CC1CCc2sc(C(=O)NN)cc2C1 (stereo not drawn) the results were Sfp inh -24%, ClpP mod 0%, VP16 counter -9%, PINK1 expr mod 3%, RORgamma inh 26% and Epigenetic derep 0%.
Cc1ccc(CC2SC(=O)NC2=O)cc1Cl (stereo not drawn) was read as Sfp inh -1%, ClpP mod 0%, VP16 counter -15%, PINK1 expr mod -1%, RORgamma inh inconclusive and Epigenetic derep -2%.
`CN(C)c1ccc(-c2cc(-n3ccnc3)ncn2)cc1` gave Sfp inh 50µM*, VP16 counter -5%, PINK1 expr mod 1%, RORgamma inh -25% and Epigenetic derep -2%.
For C=CCN=C1S/C(=C/c2cccc([N+](=O)[O-])c2)C(=O)N1CC=C the results were Sfp inh -17%, ClpP mod 0%, VP16 counter 14%, PINK1 expr mod 2%, RORgamma inh 4% and Epigenetic derep 0%.
`Cc1[nH]cnc1C(=O)N/N=C/c1ccc([N+](=O)[O-])s1` gave Sfp inh -29%, VP16 counter inconclusive, PINK1 expr mod 4% and RORgamma inh -30%.
Screening COc1cccc(-c2nc(=S)c3c(n2Cc2ccco2)CCCC3)c1 returned Sfp inh -9%, ClpP mod 0%, VP16 counter -14%, PINK1 expr mod 6.3µM*, RORgamma inh inconclusive and Epigenetic derep -1%.
For CC1=C(C(=O)OCC2CCCCC2)C(c2ccc(Cl)cc2Cl)CC(=O)N1 (stereo not drawn) the results were ClpP mod 2%, PINK1 expr mod 1% and Epigenetic derep 10%.
For Cc1ccc(Cl)cc1N1CCN(C(=O)c2ccc3c(c2)N(Cc2ccccc2F)C(=O)c2ccccc2S3(=O)=O)CC1 the results were ClpP mod -4%, PINK1 expr mod 2% and Epigenetic derep -1%.
`O=C(NCCCN1CCOCC1)c1ccc(/C=C2\Oc3ccccc3N(Cc3ccccc3F)C2=O)cc1` gave Sfp inh -18%, ClpP mod -9%, VP16 counter inconclusive, PINK1 expr mod -1% and RORgamma inh inconclusive.
Screening Cc1cc(C)cc(N(CC(=O)N/N=C/c2ccncc2)S(=O)(=O)c2ccccc2)c1 returned Sfp inh -23%, ClpP mod 6.3µM*, VP16 counter -8%, PINK1 expr mod 4%, RORgamma inh -19% and Epigenetic derep -1%.
Screening COC(=O)/C(C#N)=C/c1c(-c2ccccc2)nc2n1CCS2 returned Sfp inh -2%, VP16 counter 8%, PINK1 expr mod -1%, RORgamma inh 9% and Epigenetic derep 5%.
Screening COc1ccc(OC[C@@H](CO)OC)cc1 returned Sfp inh 16%, VP16 counter 1%[10 µM], RORgamma inh -1%[10 µM] and Epigenetic derep 1%[10.1 µM].
O=C(N/N=C/c1ccoc1)c1ccc(Cl)cc1 was read as Sfp inh 50µM*, ClpP mod 0%, VP16 counter inconclusive, PINK1 expr mod -1% and RORgamma inh inconclusive.
For CCOc1ccc(NC(=O)c2cccnc2C(=O)O)cc1 the results were Sfp inh 56µM*, ClpP mod -1%, VP16 counter -19%, PINK1 expr mod 0%[38.3 µM], RORgamma inh -24% and Epigenetic derep -2%.
